Where “and” joins values, the source holds several entries; their conditions need not be identical. Identical values can stand only once. The whole screen tested about 260,000 compounds, of which about 1,500 (0.58%) were called active. Another 5% or so got no clear call; they are omitted.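 Rule for the calls: active = inhibition above a set limit at one or more doses, reproduced on every date tested; inconclusive = results disagree between test dates, or hit never tested in dose response; inactive = the rest.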 Only a sample is shown. Measured potencies and affinities stand elsewhere.
The compounds below were run against Virion infectivity factor (Human immunodeficiency virus type 1 group M subtype B (isolate BH10)) + Virion infectivity factor (Human immunodeficiency virus type 1 group M subtype B (isolate BRU/LAI)) + Virion infectivity factor (Human immunodeficiency virus type 1 group M subtype B (isolate PCV12)) + Virion infectivity factor (Human immunodeficiency virus type 1 group M subtype B (isolate HXB2)) + DNA dC->dU-editing enzyme APOBEC-3G (Homo sapiens) (UniProt P69720+P69721+P69722+P69723+Q9HC16) (assay: HIV-1 Vif–A3G interaction blockers – biochemical, TR-FRET, GST-Vif 1-94, biotin-A3G peptide, dose response retest, primary screen (AID 1117319;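 note: Vif residues 1-94 fused to GST binding biotinylated APOBEC3G peptide 110-148; 0% = full assay without inhibitor and 100% = GST in place of GST-Vif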)). Details: TR-FRET GST-Vif / biotin-A3G peptide binding; hits give high values.

inhibition, inactive:
C[n+]1ccn(CC(=O)c2cccs2)c1 -0.3%
O=[N+]([O-])c1ccc2nc(CN3CCCCC3)[nH]c2c1 -2.67%
Nc1ccc(C(=O)C(=O)c2ccc(N)cc2)cc1 -4.86%
Nc1ccc(C(=O)NCCCCCCNC(=O)c2ccc(N)cc2)cc1 -3.48%
CC(C)=CCN1CCN(Cc2cccn2-c2nccs2)CC1CCO (configuration not stated) 3.13%
C/C(=N\NC(=O)CNC(=O)c1ccco1)c1ccc(Br)cc1 -0.8%
COc1ccc(/C=C/c2nc3ccccc3c(=O)n2-c2cccc(C(=O)O)c2)cc1 -12.6%
CCn1c(/C=C/c2ccc(O)c(O)c2)nc2ccccc2c1=O 23.1%
N#Cc1c(N)sc2c1CCCCCC2 22.4%
CC1(C)Cc2c(C#N)c(N)sc(=S)c2CO1 18.9%
CS(=O)(=O)N1CCC(C(=O)Nc2cccc(C(F)(F)F)c2)CC1 30.5%
COc1ccc(CCNC(=O)COC(=O)/C=C/c2ccc3c(c2)OCO3)cc1 -7.05%
COc1ccc(CCn2c(N)cc(=O)[nH]c2=O)cc1OC -7.47%
CCc1ccc(-n2c(O)c(C=NCCN(CC)CC)c(=O)[nH]c2=O)cc1 1.67%
COc1ccc(CCn2c(O)c(C=Nc3cccc(F)c3)c(=O)[nH]c2=O)cc1OC 22.7%
CC(=O)N1CCN(c2ccc(N=Cc3c(O)n(Cc4ccccc4)c(=O)[nH]c3=O)cc2)CC1 15.1%
COc1cccc(CNS(=O)(=O)c2ccc3c(c2)CCN3C(=O)C2CC2)c1 5.57%
CCCC(NC(=O)CCc1c(C)c2cc3c(-c4ccccc4)coc3cc2oc1=O)C(=O)O (configuration not stated) -3.65%
O=c1cc(O)n(-c2ccccc2)c(=S)[nH]1 30.2%
O=c1cc(O)n(-c2ccc(Cl)cc2)c(=S)[nH]1 -0.58%
CC(C)[C@H](NC(=O)c1c(F)cccc1F)C(=O)OCC(=O)NC(=O)NC1CCCC1 -7.96%
Cc1ccccc1S(=O)(=O)c1c(C)cc(C)n(C)c1=O 6.26%
Cc1cccc(C(=O)NNS(=O)(=O)c2ccc(F)cc2)c1 -1.42%
O=C(N/N=C/c1cccc([N+](=O)[O-])c1)c1cccc2cc[nH]c12 -4.35%
CC1=C(C(N)=O)C(c2cccs2)n2nc(-c3cccc(C)c3)nc2N1 (configuration not stated) 10.3%
CC1=C(C(=O)Nc2ccccc2F)C(c2ccsc2)C2=C(CC(C)(C)CC2=O)N1 (configuration not stated) 0.63%
COC(=O)C1=C(C)NC2=C(C(=O)CC(c3cccs3)C2)C1c1ccsc1 (configuration not stated) 3.51%
CCCn1c(N)c(N(CCOC)C(=O)c2cc(-c3ccco3)nc3ccccc23)c(=O)[nH]c1=O 22.8%
CN(C(=O)COC(=O)c1cc(-c2ccc(Cl)s2)nc2ccccc12)C1CCS(=O)(=O)C1 (configuration not stated) -9.51%
Cc1ccc(-c2cc(C(=O)OCC(=O)N(C)C3CCS(=O)(=O)C3)c3ccccc3n2)c(C)c1 (configuration not stated) 5.39%
O=C(COC(=O)c1cc(-c2cccnc2)nc2ccccc12)Nc1ccc(F)cc1F -4.09%
CCNC(=O)COC(=O)c1cc(-c2ccc(OC)cc2)nc2ccccc12 17.1%
CCCCN(C(=O)c1cc(-c2ccco2)nc2ccccc12)c1c(N)n(CCCC)c(=O)[nH]c1=O 22.2%
O=C(COC(=O)c1cc(-c2ccco2)nc2ccccc12)NCc1ccccc1 27.6%
Cc1cccc(C)c1NC(=O)COC(=O)c1cccnc1 0.67%
COc1ccc(-c2nnc(SCC(N)=O)n2N)cc1 -2.53%
O=[N+]([O-])c1ccc(/C=N/N2CCN(c3ccncc3S(=O)(=O)N3CCCCC3)CC2)cc1 -3.38%
O=C(c1cccc2ccccc12)C1CCCN(C(=O)C2CCOCC2)C1 (configuration not stated) 3.16%
CCn1c(SCC(=O)Nc2sc3c(c2C#N)CCCC3)nnc1-c1ccco1 3.19%
COc1cccc(NC(=S)NCCc2ccccn2)c1 -0.67%
Cc1ccc(N2CC(C(=O)OCC(=O)c3c(N)n(CC(C)C)c(=O)n(C)c3=O)CC2=O)cc1 (configuration not stated) -1.07%
COC(=O)CSc1cc(C)nc(NC(C)=O)n1 3.6%
CC(C(=O)OCC(=O)Nc1ccc2c(c1)OCO2)N1C(=O)c2ccccc2C1=O (configuration not stated) 5.56%
CCN(CC)S(=O)(=O)c1cccc(C(=O)N[C@H](C(=O)OCC(N)=O)C(C)C)c1 19%
CC(C)c1ccc(C(=O)OCC(=O)c2c(N)n(C)c(=O)n(C)c2=O)cc1 2%
Clc1c(-c2ccccc2)nnn1-c1ccccc1 -12%
Cc1cc(C(=O)N2CCN(c3cccc(Cl)c3)CC2)c(C)o1 -5.08%
O=C(OCC(=O)N1CCN(C(=O)c2ccco2)CC1)c1cc(-c2ccccc2)nc2ccccc12 -3.01%
O=C(COC(=O)c1ccco1)NCc1ccc2c(c1)OCO2 18.2%
CCOC(=O)C1CCCN(C(=O)c2cc(-c3ccc(C)cc3)nc3ccccc23)C1 (configuration not stated) 10.1%
Cc1cc(C(=O)OCC(=O)NCc2ccc3c(c2)OCO3)c2ccccc2n1 -5.38%
O=C(OCC(=O)N1CCN(C(=O)c2ccco2)CC1)c1cc(-c2ccc(F)cc2)nc2ccccc12 -2.07% and -4.96%
CCOC(=O)C1CCCN(C(=O)c2cc(-c3ccccc3)nc3ccccc23)C1 (configuration not stated) -11.1%
O=C(Nc1ccc2oc(-c3cccnc3)nc2c1)c1cc2ccccc2o1 20.3%
COc1ccc(-n2nnc3c(=O)n(Cc4cc(C)ccc4C)cnc32)cc1 -0.91%
CCN(CC)CCNC(=O)c1cc([N+](=O)[O-])c(N(C)C)cc1OC 12.4%
COc1ccccc1NC(=S)NCCSc1ccc(C)cc1 9.9%
O=C1/C(=C/c2cccc(Br)c2)SC(=S)N1CCC(=O)N(CCO)c1ccccc1 -10.6%
Cc1ccc(S(=O)(=O)N2CCCCC2)cc1C(=O)NCCCN1CCOCC1 1.73%
COc1ccc(S(=O)(=O)NCC2CCC(C(=O)N3CCC4(CC3)OCCO4)CC2)cc1 (configuration not stated) 0.18% and -4.29%
Cc1cc(C)c(S(=O)(=O)NCC2CCC(C(=O)NCCCN3CCOCC3)CC2)c(C)c1 (configuration not stated) 3.66%
Cc1ccc(-n2nc3c(c2NC(=O)c2ccccc2Br)CS(=O)C3)cc1 (configuration not stated) 0.72%
O=c1[nH][nH]c(C(F)(F)F)c1/C=N/N1CCOCC1 -7.03%
C/C(=N\Nc1ccc(Cl)c(C(=O)O)c1)c1cccs1 -4.46%
C/C(=N\Nc1ccc(Cl)c(C(=O)O)c1)c1ccccn1 -6.06%
CCOc1cc(/C=C2\C(=O)N(Cc3ccco3)C(C)=C2C(=O)OC)ccc1O 24.1%
COC(=O)C1=C(C)N(C)C(=O)/C1=C\c1ccco1 9.7%
COC(=O)C1=C(C)NC(=O)/C1=C\N(C)C 5.9%
CCN1C(=O)/C(=C\c2cccs2)C(C(=O)OC)=C1C 2.01%
COC(=O)C1=C(C)NC(=O)/C1=C\c1ccc2c(c1)OCO2 16%
COC(=O)C1=C(C)NC(=O)/C1=C\c1cc(C)n(-c2c(C)cccc2C)c1C 22.2%
COC(=O)C1=C(C)N(Cc2ccco2)C(=O)/C1=C\c1ccc([N+](=O)[O-])cc1 -12.1%
COC(=O)C1=C(O)/C(=C\c2cc(C)n(-c3ccccc3F)c2C)N=C1C 25.1%
CC(Sc1ncccn1)C(=O)Nc1ccc2c(c1)OCCO2 (configuration not stated) -5.22%
Nc1cc(S(=O)(=O)Nc2ccc(Cl)cc2)ccc1N1CCOCC1 0.79%
COc1ccccc1Nc1nnc(SCC(=O)NC2CCCC2)s1 -10.8%
O=C(CCCOc1ccccc1)N1CCN(C(=O)c2ccco2)CC1 -5.18%
Cc1ccc(-c2nnc(-c3ccncc3)n2-c2ccc(C)cc2)cc1 -0.95%
C=CCN1C(=O)/C(=C\c2cccs2)C(C(=O)OC)=C1C 0.55%
COC(=O)C1=C(C)N(CC(C)C)C(=O)/C1=C\c1cccs1 2.91%
O=C(Nc1ccccc1)c1ccc(Cn2cc(C(F)(F)F)ccc2=O)cc1 -1.59%
O=S(=O)(NCc1ccccn1)c1ccc2c(c1)OCCO2 -0.75%
CCOc1ccc(C(=O)NCC(=O)NCC(c2ccco2)N2CCCCC2)cc1 (configuration not stated) -8.81%
CC[n+]1c(/C=C2\C=C(C)CC(C)(C)C2)sc2ccccc21 25.8%
CC[n+]1c(/C=C2\C=C(C)CC(C)C2)sc2ccccc21 (configuration not stated) 26%
CCCCOc1ccc(/C=c2\sc3ncnn3c2=O)cc1 6.23%
CCSc1nc2c(sc3nc(C)cc(C)c32)c(=O)[nH]1 -3.63%
CCOCCCNC(=O)C(NC(=O)C1CCC(=O)N1)c1ccc(C)cc1 (configuration not stated) 8.49%
C#CC(C)OC(=O)Nc1cnccc1C(F)(F)F (configuration not stated) 31.2%
O=C(CN1C(=O)C(=O)N(C2CCCC2)C1=O)Nc1ccc(N2CCOCC2)cc1 -7.86%
CC(C)CC(=O)Nc1ccc(N2CCOCC2)cc1 -0.35%
COc1ccc(NC2CC(=O)N(C(C)C)C2=O)cc1 (configuration not stated) 1.77%
O=C1CC(Nc2ccccc2)C(=O)N1c1ccc(N2CCOCC2)cc1 (configuration not stated) 29%
COc1cccc(N2C(=O)CC(Nc3ccc(N4CCOCC4)cc3)C2=O)c1 (configuration not stated) 27.7%
Cc1ccc(CN2C(=O)CC(Nc3ccc(N4CCOCC4)cc3)C2=O)cc1 (configuration not stated) 4.98%
O=C1CC(Nc2ccc(N3CCOCC3)cc2)C(=O)N1c1ccccc1 (configuration not stated) 16.9%
Cc1ccc(NC2CC(=O)N(c3ccc(N4CCCCC4)cc3)C2=O)cc1 (configuration not stated) 25.5%

Reference: PubChem BioAssay AID1117319 (Southern Research Institute, 2015)
